BAZ2B inh: BAZ2B (human) inhibition | Q9UIF8 | AlphaScreen BAZ2B-H3K14Ac peptide displacement | Potency, µM (series often up to 114 µM), without a hit: at the top dose activity change, negative = inhibition, hits mostly inhibitors | 360,000 tested, 4.4% active | AID 504333; also: % is scaled to controls: 0 for no effect and ±100 for the full control effect; nearly all actives have a fitted effect of over 60% in size
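BAZ2B (50 nM) with biotin-H3(5-23)K14Ac peptide (50 nM) in PBS pH 7.4, 0.01% Tween-20, preformed 30 min, then compound 30 min at room temperature; top concentration 110uM. AlphaScreen streptavidin donor/nickel chelate acceptor beads (10 ug/mL final), 20 min dark, signal read.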
HP1b chromo inh: inhibitors of HP1-beta chromodomain binding to methylated histone tails | P83916 | 390,000 tested, 0.56% active | Potency, µM (doses to about 114 µM), without a hit: top-dose activity change, negative = inhibition, hits mostly inhibitors | AlphaScreen HP1-beta / biotin-H3K9me3 peptide binding | AID 540317; also: nearly all actives have a fitted effect of over 70% in size
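AlphaScreen: HP1-beta (50 nM) preformed 30 min with biotin-H3(1-18)K9me3 peptide (50 nM) in PBS pH 7.4, 0.01% Tween-20. Compound added for 30 min at RT, then streptavidin donor/nickel chelate acceptor beads (10 ug/mL) for 30 min.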
JMJD2A Tudor inh: JMJD2A Tudor domain (human) inhibition; O75164; AlphaScreen JMJD2A-Tudor / H3K4me3 peptide binding; Potency, µM (top dose mostly 114 µM), inactives show at the highest dose activity change, negative = inhibition, hits mostly inhibitors; 390,000 tested, 4.4% active; AID 504339; also: % is scaled to controls: 0 for no effect and ±100 for the full control effect; nearly all actives have a fitted effect of over 50% in size
L3MBTL1 block: blocks human L3MBTL1. Potency, µM (series often up to 57.1 µM), for the others: at the top dose activity, negative = inhibition, actives largely listed as inhibitors. 230,000 tested, 0.66% active. AlphaScreen L3MBTL1–H3K9me1 peptide binding; also: % is scaled to controls: 0 for no effect and ±100 for the full control effect; nearly all actives have a fitted effect of over 60% in size
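L3MBTL1 (50 nM) pre-complexed 30 min with biotinylated H3(1-15)K9me1 peptide (75 nM), then compounds added for 30 min at room temperature; AlphaScreen streptavidin donor/nickel chelate acceptor beads (10 ug/mL final) read after 30 min dark incubation.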
G9a block: G9a (human) methyltransferase inhibition; 350,000 tested, 8.8% active; Q96KQ7; G9a H3K9 monomethylation, AlphaScreen, 2 h; Potency, µM (series often up to 102 µM), without a hit: top-dose activity, negative = inhibition, most hits filed as inhibitors; also: % is scaled to controls: 0 for no effect and ±100 for the full control effect; nearly all actives have a fitted effect of over 75% in size
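Using a bead-based AlphaScreen, monomethylated H3K9 product from 2 h room-temperature reactions (G9a 20 nM, peptide 500 nM, SAM 20 uM) was detected with 0.5 ug/mL rabbit anti-H3K9me1 antibody.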
An asterisk follows results filed as active; u = inconclusive; x = no result shown; ! = repeats disagree; [ ] = another dose, or the depositor's remark. Only some compounds are listed: those with a hit (about 11% of all), similar ones and a draw of the others. Calls follow the shape of the dose curve; as a rule, active = well fitted inhibition curve with a large enough effect; inconclusive = small, poorly fitted or top-dose-only effect; inactive = no such curve, though single readings can be large or run the other way. Potency is read from the fitted curve at half-maximal effect.

SMILES	BAZ2B inh	HP1b chromo inh	JMJD2A Tudor inh	L3MBTL1 block	G9a block
CCCCn1c(N)c(N(CC)C(=O)c2ccc(N3CCCC3=O)cc2)c(=O)[nH]c1=O	0%	30%	-3%	11%	50µM*
O=C(CSc1ccccc1C(=O)O)c1ccccc1	0%	39%	-3%	x	0%[59 µM]
CCc1cc(=O)n2c([nH]c3ccccc32)c1C#N	2%	32%	-5%	x	32%[12.7 µM]
Cc1cc(C)cc(C(=O)N(Cc2nc(-c3ccc(Cl)cc3)no2)C(C)C)c1	16%	35%	2%	x	-2%[59 µM]
CC(C)NC(=O)N1CC2(CCN(C(=O)c3ccco3)CC2)C1	x	x	x	x	1%[12.7 µM]
Cc1ccc(OCC(=O)N(Cc2ccc(N(C)C)cc2)C2CCS(=O)(=O)C2)cc1C (stereo not drawn)	45µM*	u	u	-4%	x
CCC(=O)Nc1cccc(C2=NOC3(C2)C[C@@H](C(N)=O)N(C(=O)COc2ccc(Cl)cc2)C3)c1 (stereo partly drawn)	1%	22%	-13%	x	-8%[12.7 µM]
Cc1ccc(C2CC2c2n[nH]c(=S)n2-c2cccc(Cl)c2)cc1 (stereo not drawn)	-39%	-9%	u	-6%	10µM*
COc1cc(NC(=O)[C@@H](NC(=O)N2CCn3c2nc2ccccc23)C(C)C)cc(OC)c1	u	11%	-23%	x	12%
CC(C)CC(O)C(=O)Nc1cc(C(F)(F)F)ccc1Cl (stereo not drawn)	x	x	-1%	x	x
Cc1c(C)n(C)c2ccc(C(=O)NCCCN3CCN(c4ccccc4F)CC3)cc12	u	u	56µM*	x	45µM*
C/C(=N\N=C1\NC(=O)C(Cc2ccccc2)S1)c1ccccc1 (stereo not drawn)	u	u	63µM*	-6%	u
COc1ccc(S(=O)(=O)N(C(=O)C(C)C)c2ccc3oc(=O)sc3c2)cc1	u	48%	-21%	x	7.9µM*
Cc1ccc(CN2CC(C(=O)NCCC3=CCCCC3)CC2=O)cc1 (stereo not drawn)	-4%	33%	-8%	-1%	1%[59 µM]
CN(C)c1ccc(C(c2nnnn2C(C)(C)C)N2CCN(C(=O)c3ccco3)CC2)cc1 (stereo not drawn)	-30%	-16%	-28%	-4%	10µM*
Cc1ccc(-c2nnc(Nc3ccc(S(N)(=O)=O)cc3)c3ccccc23)cc1S(=O)(=O)N1CCOCC1	-10%	31%	-21%	x	-50%[59 µM]
CCCCC1(Br)C(=O)N(c2ccccc2)N(c2ccccc2)C1=O	u	u	18µM*	-4%	u
Cc1ccc(-c2nc(CS(=O)(=O)CC(=O)NCCc3ccccc3)c(C)o2)cc1	-2%	20%	-14%	x	-2%[59 µM]
COc1ccc(C2C(C(C)=O)=C(C)N=c3s/c(=C\c4cc(C)n(C)c4C)c(=O)n32)c(OC)c1 (stereo not drawn)	u	1%	u	-18%	u
CCOc1ccc(N2CC(O)Cn3c2nc2c3c(=O)n(CCCc3ccccc3)c(=O)n2C)cc1 (stereo not drawn)	-6%	13%	-22%	x	2.5µM*
Cc1ccc(CN2C(=O)CN(C3CCCCCC3)C(=O)C2c2ccc(F)cc2)cc1 (stereo not drawn)	0%	23%	-15%	x	1%[59 µM]
O=C(CSc1nc2ccccc2s1)Nc1cc(C(=O)O)cc(C(=O)O)c1	5%	37%	-20%	x	25µM*
CCOc1ccc(/C=N/OCC(=O)NCc2ccc3c(c2)OCO3)cc1OC	2%	14%	-15%	4%	40µM*
O=C(O)CSc1cc(C(=O)c2cc(F)ccc2O)cn2c(=O)c3c(-c4ccccc4)csc3nc12	56µM*	0%[57 µM]	56µM*	u	50µM*
CN1CC=C2C(C#N)=C(N)C(C#N)(C#N)[C@H](c3cccc(Cl)c3)C2C1 (stereo partly drawn)	-35%	46%	-9%	x	25µM*
SMILES	BAZ2B inh	HP1b chromo inh	JMJD2A Tudor inh	L3MBTL1 block	G9a block
Brc1ccc2nc(-c3c[nH]c4ccccc34)cn2c1	45µM*	u	u	-11%	50µM*
CCn1cnc2cc(NCc3ccc(Cl)cc3)ccc21	u	-22%	u	x	50µM*
CCCCNc1ccc(S(N)(=O)=O)cc1[N+](=O)[O-]	-17%	x	x	-1%	-5%[59 µM]
CN(C)c1ccc(CN(C(=O)C2COc3ccccc3O2)C2CCS(=O)(=O)C2)cc1 (stereo not drawn)	56µM*	-6%	u	-23%	45µM*
O=C(CC1C(=O)NCCN1Cc1cccc(C(F)(F)F)c1)NCCCOc1cccnc1 (stereo not drawn)	-17%	57%	2%	x	u
O=C(CSc1ccccc1)NC1=NCCS1	1%	17%	u	x	-8%
O=C(O)c1ccccc1C(=O)Nc1ccc(Oc2ccccc2)cc1	-15%	6%	-25%	1%	x
O=C(Nc1ccc(N2CCN(C(=O)c3ccccc3)CC2)cc1)c1ccc(Br)o1	u	-2%	-28%	-15%	32µM*
